FXIa inh mix: factor XIa (human) inhibition, mixture screen; purified FXIa, fluorogenic substrate, pooled mixtures; inhibition, % at 5 µM; actives 0.19% (n = 62,000); AID 680;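 further: each value is inhibition by a whole ten-compound pool holding the compound; 0% = enzyme with no mixture and 100% = wells lacking enzyme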
MMP13 inh: inhibitors of human MMP13; P45452; MMP-13 fTHP FRET cleavage, Mca fluorescence; inhibition, % at 4 µM; actives 0.07% (n = 65,000);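 active means inhibition above the mean of compound-free control plate wells plus 3 SD, cut at about 14% in these data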;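 further: 0% = DMSO wells and 100% = wells with reference MMP-13 inhibitor after basal subtraction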
Cathepsin G inh: inhibitors of human cathepsin G | purified enzyme, AMC-tetrapeptide fluorescence, pooled mixtures | inhibition, % at 5 µM (by protocol) | actives 0.2% (n = 62,000) | AID 581;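 active means inhibition above 20% in each of the two mixture wells holding the compound; inactive means inhibition of 20% or less in either well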;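 further: 0% = enzyme control without mixture and 100% = blank lacking enzyme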
WNV NS2B-NS3 inh: inhibitors of West Nile virus NS2B-NS3 protease | P06935 | WNV NS2B-NS3 protease, fluorogenic substrate Ex360/Em465; hits give low values | z-score (test concentration not listed) | actives 0.18% (n = 65,000) | AID 577; in the data active means z-score below about -3
Target sequence (P06935 1371-1501 limits assumed): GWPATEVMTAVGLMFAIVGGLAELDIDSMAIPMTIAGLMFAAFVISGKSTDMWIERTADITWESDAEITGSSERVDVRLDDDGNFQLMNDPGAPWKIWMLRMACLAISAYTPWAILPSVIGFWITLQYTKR
Target sequence (P06935 1502-1679 limits assumed): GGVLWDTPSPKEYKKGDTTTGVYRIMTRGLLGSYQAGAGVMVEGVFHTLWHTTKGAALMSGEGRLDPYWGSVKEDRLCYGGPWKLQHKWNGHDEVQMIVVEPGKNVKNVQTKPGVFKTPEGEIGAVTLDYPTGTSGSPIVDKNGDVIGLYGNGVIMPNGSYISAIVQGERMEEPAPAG
C1s inh: human complement C1s inhibition; P09871; purified C1s, fluorogenic AMC substrate, pooled mixtures; mean inhibition % of two 10-compound mixtures (hits give high values), % at 5 µM (by protocol); actives 0.16% (n = 62,000);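 active means inhibition above 20% in each of the two 10-compound mixture wells holding the compound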;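 further: 0% = enzyme wells lacking compound mixture and 100% = no-enzyme blank wells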
FXIIa inh mix: blocks human factor XIIa in pooled compound mixtures | P00748 | purified FXIIa, fluorogenic substrate | AID 684 | actives 0.2% (n = 62,000) | inhibition, % at 5 µM;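 further: 0% = enzyme without compound and 100% = no enzyme blank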
* marks the source's active call; other numbers are inactive results; i = inactive; · = no result given. Most compounds without a hit are left out; they make up all but 0.82% or so of the library. Unless noted, no stated cut-off is given here; in the data, active means inhibition above about 20% (passing the limit was not always enough); inactive means the rest.

SMILES	FXIa inh mix	MMP13 inh	Cathepsin G inh	WNV NS2B-NS3 inh	C1s inh	FXIIa inh mix
O=C(CCc1ccccc1)Nc1nc2n(n1)C(c1ccccc1)CC(=O)N2 (configuration not stated)	9	3	13	0.08	16	6
Clc1cccc(Cl)c1COc1ccccn1	3	4	-6	0.79	-4	30*
O=C(c1noc2c1CCc1ccccc1-2)N1CCc2ccccc2C1	4	3	30*	0.1	1	-13
CCC(=O)Oc1ccc(C(CC)C(CC)c2ccc(OC(=O)CC)cc2)cc1 (configuration not stated)	8	-1	9	-0.33	22*	5
CN1C(=O)N(CN2CCCCC2)C2C1N(C)C(=O)N2CN1CCCCC1 (configuration not stated)	5	5	0	-12*	-3	5
COC(=O)c1ccc(CSc2nc3scc(-c4cccs4)c3c(=O)[nH]2)o1	7	17*	10	-0.68	11	14
CC1(C)Cc2noc(N)c2C(C)(C)N1OC(=O)c1ccco1	5	5	0	-0.25	2	7
CC(=O)Nc1nc2ccccc2n1Cc1ccccc1C	-6	-6	-9	-0.54	-125	-15
CC(=O)Nc1ccc(NC(C)=O)s1	7	-5	11	-0.54	56*	8
CCN(CC)CCNC(=O)c1ccc(N)cc1	5	-4	-17	-3.2*	0	-8
O=C1CC(N2CCN(c3ccc(Cl)c(Cl)c3)CC2)C(=O)N1 (configuration not stated)	6	6	6	0.72	7	53*
COc1ccc(N2CCN(C(=O)c3cn(C4CCCC4)c(=O)c4c3c3ccccc3n4C)CC2)cc1	2	1	12	0.13	13	6
CCOC(=O)C(CC(=O)O)N1CCCCC1 (configuration not stated)	·	6	·	-3.1*	·	·
COc1ccc(C(=O)Nc2nncs2)cc1S(=O)(=O)N1CC(c2ccccc2)CC1=O (configuration not stated)	-6	-2	-11	0.4	-38	1
O=C(CSCc1n[nH]c(=O)[nH]1)NCCOc1cccc(Oc2ccccc2)c1	-8	15*	-13	0.32	-9	8
CCOC(=O)CN1CC23C=CC(O2)C(C(=O)Nc2cc(OC)ccc2OC)C3C1=O (configuration not stated)	4	14*	7	-2.1	13	6
C(=C\c1ccccc1)/CSc1nnc(-c2cccnc2)o1	-1	0	10	0.16	9	10
O=C(CSc1ncn[nH]1)NCCOc1ccccc1	4	0	-2	-0.28	-3	4
CN(C)/C=C1/Sc2ccccc2C1=O	3	0	-1	-4.1*	-34	-1
O=C(NCc1ccco1)c1cccc(S(=O)(=O)N2CCCCC2)c1	-1	-1	-10	0.83	-22	12
O=C(c1cc(-c2ccccc2O)on1)N1CCc2ccccc2C1	3	-9	4	-1.3	8	13
COc1ccc(CCNC(=O)CSc2nnc(CNc3ccc(Cl)cc3)o2)cc1OC	0	2	7	0.38	-1	6
Cc1cc(C)c2c(CC(=O)NCc3ccco3)coc2c1	7	-2	10	-0.3	21*	2
O=C(CCSc1nccn1Cc1ccccc1)N1CCOCC1	7	4	22*	0.09	18	-4
CCOC(=O)N1CCN(Cc2nc3c(c(=O)[nH]c(=O)n3C)n2Cc2cc(C)ccc2C)CC1	1	-4	9	-0.61	-7	-19
SMILES	FXIa inh mix	MMP13 inh	Cathepsin G inh	WNV NS2B-NS3 inh	C1s inh	FXIIa inh mix
O=C(c1ccco1)N1CCN=C1SCc1ccccc1Cl	5	5	6	-0.35	6	-3
CCCCC1CC1C(=O)Nc1ccc(OC)c(OC)c1 (configuration not stated)	·	0	·	-1.7	·	·
O=C(O)C1CSC2(c3ccc4c(c3)OCCO4)CCC(=O)N12 (configuration not stated)	9	-2	4	-0.96	3	2
O=C(Oc1ccc2c(c1)OCC2=O)c1ccccc1	4	3	12	-1.2	43*	6
CC(C)n1c(-c2cccnc2)nc2cnccc21	6	-2	0	-9.4*	3	0
COC(=O)c1ccc(CSc2nc3c(cnn3-c3ccc(C)c(C)c3)c(=O)[nH]2)o1	5	-2	11	0.11	14	5
Cc1cccc(NC(=O)C2CCCN(S(=O)(=O)c3cccc4cccnc34)C2)c1 (configuration not stated)	-4	-1	8	-0.81	-19	2

Screens deposited in PubChem by several laboratories.
